# Data reported in PubChem BioAssay (EPA / NIEHS).
# Several values for one entry are separate records, joined by “and”; a condition that tells them apart may be missing. Equal values may be shown once. Records with an inconclusive call do not appear. Activity calls are given as the source filed them. Rule for the calls: active = hit-call score of the fitted dose curve at least 0.9, where 1 is the maximum; inconclusive = response in the unintended direction; inactive = score below 0.9.
# Experiments:
# [1] = target: human Matrix Metalloproteinase-9 (MMP9), MMP9 (gene 4318) (UniProt P14780); assay: NVS_ENZ_hMMP9: NovaScreen (NVS) Enzymatic Assay for human Matrix Metalloproteinase-9 (MMP9) (AID 2283190);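 note: cell-free recombinant MMP9 protease activity read by fluorescent substrate signal; active means inhibition seen as loss of fluorescence signal versus DMSO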
# Summary of the method: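 Extracted enzyme, fluorescent substrate, 1 h post-dose read. Single conc 25 uM in duplicate, then concentration series for actives. Activity = signal loss relative to DMSO negative control.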
# [2] = target: human Phosphodiesterase 10 (PDE10), PDE10A (gene 10846) (UniProt Q9Y233); assay: NVS_ENZ_hPDE10: NovaScreen (NVS) Enzymatic Assay for human Phosphodiesterase 10 (PDE10) (AID 2283195)
# Summary of the method: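 Biochemical single-readout PDE10A assay, cell-free, extracted protein. Compounds first screened at 25 uM in duplicate, hits then titrated to 50 uM max. Activity measured after 1 h; loss-of-signal fitted against DMSO negative control.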
# [3] = target: human Phosphodiesterase 5 (PDE5), PDE5A (gene 8654) (UniProt O76074); assay: NVS_ENZ_hPDE5: NovaScreen (NVS) Enzymatic Assay for human Phosphodiesterase 5 (PDE5) (AID 2283194)
# Summary of the method: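 Screening began in duplicate at 25 uM, with actives taken into concentration-response. Enzyme activity of recombinant PDE5 toward its substrate was measured at 1 h by fluorescence mobility-shift detection, relative to DMSO controls.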
# [4] = target: Collagenase 3 (Homo sapiens) (UniProt P45452); assay: NVS_ENZ_hMMP13: NovaScreen (NVS) Enzymatic Assay for human Matrix Metalloproteinase-13 (MMP13) (AID 2283182)
# Summary of the method: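 Recombinant MMP13 cleaving fluorescent substrate, cell-free, measured 1 h after dosing. Primary duplicate screen at 25 uM; actives tested in concentration-response up to 50 uM; loss of signal relative to DMSO.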
# [5] = target: human Matrix Metalloproteinase-7 (MMP7), MMP7 (gene 4316) (UniProt P09237); assay: NVS_ENZ_hMMP7: NovaScreen (NVS) Enzymatic Assay for human Matrix Metalloproteinase-7 (MMP7) (AID 2283183)
# Method: (§1) NVS_ENZ_hMMP7 is a biochemical, single-readout assay that uses extracted gene-proteins in a cell-free assay. Measurements were taken 1 hour after chemical dosing in a 96-well plate.NVS_ENZ_hMMP7 is one of one assay component(s) measured or calculated from the NVS_ENZ_hMMP7 assay. It is designed to make measurements of enzyme activity, a form of enzyme reporter, as detected with fluorescence intensity signals by Fluorescence technology.Data from the assay component NVS_ENZ_hMMP7 was analyzed into 1 assay endpoint. This assay endpoint, NVS_ENZ_hMMP7, was analyzed in the positive analysis fitting direction relative to DMSO as the negative control and baseline of activity. […] Furthermore, this assay endpoint can be referred to as a primary readout, because this assay has produced multiple assay endpoints where this one serves a enzymatic activity function. […]
# (§2) Binding assays used specific radioligands (tritiated, iodinated) with non-radioactive competitive displacement ligands in agonist or antagonist protocols (as indicated) and various reference compounds and inhibitors to titrate specific binding to receptors and transporters. Most enzyme assays (CYPs, kinases, phosphatases, proteases, HDACs) used recombinant protein and specific substrates (fluorescence mostly, some colorimetric and radioactive) and inhibitors, followed by a biochemical separation of substrate and product. […]
# [6] = target: human Matrix Metalloproteinase-2 (MMP2), MMP2 (gene 4313) (UniProt P08253); assay: NVS_ENZ_hMMP2: NovaScreen (NVS) Enzymatic Assay for human Matrix Metalloproteinase-2 (MMP2) (AID 2283184)
# Summary of the method: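 Compounds first screened in duplicate at a single 25 uM, with actives followed up in concentration series. Recombinant human MMP2 cleaves a fluorogenic substrate; fluorescence taken at 1 h, inhibition fitted relative to DMSO.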
# [7] = target: human Mitogen- and Stress-activated Protein Kinase-1 (Msk1), RPS6KA5 (gene 9252) (UniProt O75582); assay: NVS_ENZ_hMsk1: NovaScreen (NVS) Enzymatic Assay for human Mitogen- and Stress-activated Protein Kinase-1 (Msk1) (AID 2283187)
# Summary of the method: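 Chemicals first run in duplicate at 25 uM, with actives followed up in singleton concentration series to 50 uM maximum. Enzyme activity came from substrate/product mobility-shift separation with fluorescence detection after 1 h incubation of the recombinant protein.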
# [8] = target: human Phosphodiesterase 4A1 (PDE4A1), PDE4A (gene 5141) (UniProt P27815); assay: NVS_ENZ_hPDE4A1: NovaScreen (NVS) Enzymatic Assay for human Phosphodiesterase 4A1 (PDE4A1) (AID 2283191)
# Summary of the method: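 Fluorescent substrate turnover by recombinant PDE4A1 read after 1 h by mobility-shift separation. Primary duplicate screen at 25 uM; hits retested in concentration series with a 50 uM maximum, relative to DMSO.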
# [9] = target: cAMP-dependent protein kinase catalytic subunit alpha (Homo sapiens) (UniProt P17612); assay: NVS_ENZ_hPKA: NovaScreen (NVS) Enzymatic Assay for human Protein Kinase A (PKA) (AID 2283192)
# Summary of the method: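 Cell-free kinase activity read by fluorescence after mobility-shift separation of substrate and product, 1 h post-dosing. Single-concentration duplicate screen (25 uM) preceded singleton concentration series (top 50 uM); loss of signal versus DMSO.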
# [10] = target: human Matrix Metalloproteinase-3 (MMP3), MMP3 (gene 4314) (UniProt P08254); assay: NVS_ENZ_hMMP3: NovaScreen (NVS) Enzymatic Assay for human Matrix Metalloproteinase-3 (MMP3) (AID 2283185)
# Method: as §1, with “NVS_ENZ_hMMP3” for “NVS_ENZ_hMMP7”, “plate.NVS_ENZ_hMMP3” for “plate.NVS_ENZ_hMMP7”, “NVS_ENZ_hMMP3,” for “NVS_ENZ_hMMP7,”
# as §2
# Chain of human Phosphodiesterase 10 (PDE10), PDE10A (gene 10846) (Q9Y233 whole entry, looked up): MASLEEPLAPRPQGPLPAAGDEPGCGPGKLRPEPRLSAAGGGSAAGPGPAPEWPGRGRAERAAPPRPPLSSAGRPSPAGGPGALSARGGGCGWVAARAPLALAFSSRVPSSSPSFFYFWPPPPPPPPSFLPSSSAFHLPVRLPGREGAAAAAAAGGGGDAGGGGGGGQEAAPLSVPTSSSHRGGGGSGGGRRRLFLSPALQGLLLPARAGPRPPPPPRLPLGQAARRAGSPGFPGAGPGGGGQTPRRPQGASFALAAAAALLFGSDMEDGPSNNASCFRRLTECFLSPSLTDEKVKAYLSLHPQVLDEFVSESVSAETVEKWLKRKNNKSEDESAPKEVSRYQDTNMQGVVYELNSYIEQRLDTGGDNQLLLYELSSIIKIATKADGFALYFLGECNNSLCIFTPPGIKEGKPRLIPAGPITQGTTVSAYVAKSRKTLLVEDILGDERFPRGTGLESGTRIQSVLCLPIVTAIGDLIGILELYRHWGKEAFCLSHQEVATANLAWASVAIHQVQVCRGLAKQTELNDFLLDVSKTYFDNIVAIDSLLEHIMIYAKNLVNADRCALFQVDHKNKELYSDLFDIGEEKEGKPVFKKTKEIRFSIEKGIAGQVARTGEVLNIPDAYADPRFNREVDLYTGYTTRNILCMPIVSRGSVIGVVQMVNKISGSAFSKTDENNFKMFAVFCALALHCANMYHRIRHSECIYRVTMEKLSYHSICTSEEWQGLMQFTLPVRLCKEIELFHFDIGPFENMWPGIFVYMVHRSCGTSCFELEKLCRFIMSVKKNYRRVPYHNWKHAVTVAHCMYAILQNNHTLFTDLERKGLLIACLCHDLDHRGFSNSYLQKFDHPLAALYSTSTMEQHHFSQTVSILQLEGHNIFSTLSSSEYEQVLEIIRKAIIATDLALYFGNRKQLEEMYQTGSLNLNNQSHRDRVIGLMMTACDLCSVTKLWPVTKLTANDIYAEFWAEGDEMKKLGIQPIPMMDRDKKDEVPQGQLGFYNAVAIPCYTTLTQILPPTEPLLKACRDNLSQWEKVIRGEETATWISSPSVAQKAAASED
# Chain of human Matrix Metalloproteinase-9 (MMP9), MMP9 (gene 4318) (P14780 whole entry, looked up): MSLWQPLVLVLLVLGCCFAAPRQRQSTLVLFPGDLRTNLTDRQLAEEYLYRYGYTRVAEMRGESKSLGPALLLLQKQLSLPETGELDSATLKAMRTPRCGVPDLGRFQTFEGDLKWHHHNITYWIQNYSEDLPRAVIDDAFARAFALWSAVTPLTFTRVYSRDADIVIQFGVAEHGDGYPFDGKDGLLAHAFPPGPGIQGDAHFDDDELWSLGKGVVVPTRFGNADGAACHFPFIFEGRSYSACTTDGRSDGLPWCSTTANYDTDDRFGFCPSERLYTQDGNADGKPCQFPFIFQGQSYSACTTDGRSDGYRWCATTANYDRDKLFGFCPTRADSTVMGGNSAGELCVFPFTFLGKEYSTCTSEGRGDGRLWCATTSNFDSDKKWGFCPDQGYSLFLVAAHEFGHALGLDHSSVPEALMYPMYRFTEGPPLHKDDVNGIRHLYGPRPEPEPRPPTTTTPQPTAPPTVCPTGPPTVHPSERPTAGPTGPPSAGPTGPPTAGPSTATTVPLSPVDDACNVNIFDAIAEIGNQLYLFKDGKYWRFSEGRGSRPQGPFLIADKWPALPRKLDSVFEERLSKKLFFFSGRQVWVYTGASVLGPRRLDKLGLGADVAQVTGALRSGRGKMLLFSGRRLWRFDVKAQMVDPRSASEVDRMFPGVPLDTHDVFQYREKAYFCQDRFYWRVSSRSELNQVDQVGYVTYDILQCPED
# Chain of human Mitogen- and Stress-activated Protein Kinase-1 (Msk1), RPS6KA5 (gene 9252) (O75582 whole entry, looked up): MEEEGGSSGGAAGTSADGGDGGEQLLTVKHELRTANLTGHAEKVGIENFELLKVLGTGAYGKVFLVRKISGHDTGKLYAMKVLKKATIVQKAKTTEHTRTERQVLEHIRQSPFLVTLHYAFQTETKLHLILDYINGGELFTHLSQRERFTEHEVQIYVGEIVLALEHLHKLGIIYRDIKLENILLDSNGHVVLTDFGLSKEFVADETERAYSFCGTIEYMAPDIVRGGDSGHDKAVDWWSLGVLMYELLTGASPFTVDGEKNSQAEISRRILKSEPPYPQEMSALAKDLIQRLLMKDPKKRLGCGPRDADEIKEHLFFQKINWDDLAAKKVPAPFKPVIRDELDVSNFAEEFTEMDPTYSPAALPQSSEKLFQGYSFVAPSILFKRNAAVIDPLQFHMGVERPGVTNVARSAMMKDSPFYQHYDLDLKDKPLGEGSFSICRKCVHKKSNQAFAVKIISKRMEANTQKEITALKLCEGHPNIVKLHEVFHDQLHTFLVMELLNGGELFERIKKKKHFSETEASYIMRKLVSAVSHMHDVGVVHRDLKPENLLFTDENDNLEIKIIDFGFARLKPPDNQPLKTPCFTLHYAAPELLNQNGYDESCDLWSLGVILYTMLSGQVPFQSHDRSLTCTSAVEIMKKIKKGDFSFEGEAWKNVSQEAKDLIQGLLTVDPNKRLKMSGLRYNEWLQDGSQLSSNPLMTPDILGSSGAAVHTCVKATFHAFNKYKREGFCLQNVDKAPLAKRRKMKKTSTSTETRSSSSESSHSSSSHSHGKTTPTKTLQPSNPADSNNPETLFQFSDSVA
# Chain of human Phosphodiesterase 4A1 (PDE4A1), PDE4A (gene 5141) (P27815 whole entry, looked up): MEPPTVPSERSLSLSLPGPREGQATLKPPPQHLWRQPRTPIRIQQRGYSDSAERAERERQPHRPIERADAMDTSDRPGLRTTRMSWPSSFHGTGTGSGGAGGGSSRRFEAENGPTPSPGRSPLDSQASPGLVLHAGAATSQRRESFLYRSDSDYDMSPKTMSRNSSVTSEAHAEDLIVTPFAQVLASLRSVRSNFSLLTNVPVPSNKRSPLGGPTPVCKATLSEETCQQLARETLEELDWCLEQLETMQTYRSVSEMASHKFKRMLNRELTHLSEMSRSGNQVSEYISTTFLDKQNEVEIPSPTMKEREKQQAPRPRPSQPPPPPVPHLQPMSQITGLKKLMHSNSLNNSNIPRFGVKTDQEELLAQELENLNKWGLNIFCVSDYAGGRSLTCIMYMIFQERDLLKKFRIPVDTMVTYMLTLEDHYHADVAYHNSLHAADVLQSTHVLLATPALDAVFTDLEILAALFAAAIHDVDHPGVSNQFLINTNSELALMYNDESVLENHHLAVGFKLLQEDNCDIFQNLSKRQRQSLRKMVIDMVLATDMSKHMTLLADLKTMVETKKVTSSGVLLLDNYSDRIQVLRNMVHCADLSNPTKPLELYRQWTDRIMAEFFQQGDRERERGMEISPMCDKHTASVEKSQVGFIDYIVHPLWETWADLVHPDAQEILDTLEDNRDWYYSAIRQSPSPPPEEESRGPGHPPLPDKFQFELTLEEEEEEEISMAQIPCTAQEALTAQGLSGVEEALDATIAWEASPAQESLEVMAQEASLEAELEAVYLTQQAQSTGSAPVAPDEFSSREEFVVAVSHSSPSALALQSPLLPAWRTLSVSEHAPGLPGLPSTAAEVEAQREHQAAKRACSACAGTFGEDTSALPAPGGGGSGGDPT
# Chain of human Matrix Metalloproteinase-3 (MMP3), MMP3 (gene 4314) (P08254 whole entry, looked up): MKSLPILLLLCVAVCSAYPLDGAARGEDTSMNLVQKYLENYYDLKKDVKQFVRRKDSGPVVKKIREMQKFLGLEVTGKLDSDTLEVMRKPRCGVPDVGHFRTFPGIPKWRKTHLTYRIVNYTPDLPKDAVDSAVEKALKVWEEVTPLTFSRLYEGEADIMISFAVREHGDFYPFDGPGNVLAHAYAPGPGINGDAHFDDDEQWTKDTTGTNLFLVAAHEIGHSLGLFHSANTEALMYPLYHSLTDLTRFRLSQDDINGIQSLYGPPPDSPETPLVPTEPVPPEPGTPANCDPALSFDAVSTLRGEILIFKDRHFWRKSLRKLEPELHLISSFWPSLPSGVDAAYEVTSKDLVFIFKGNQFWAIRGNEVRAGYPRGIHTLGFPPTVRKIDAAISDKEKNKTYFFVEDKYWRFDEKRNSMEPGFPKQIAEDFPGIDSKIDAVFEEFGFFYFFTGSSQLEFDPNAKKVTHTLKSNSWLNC
# Chain of human Matrix Metalloproteinase-7 (MMP7), MMP7 (gene 4316) (P09237 whole entry, looked up): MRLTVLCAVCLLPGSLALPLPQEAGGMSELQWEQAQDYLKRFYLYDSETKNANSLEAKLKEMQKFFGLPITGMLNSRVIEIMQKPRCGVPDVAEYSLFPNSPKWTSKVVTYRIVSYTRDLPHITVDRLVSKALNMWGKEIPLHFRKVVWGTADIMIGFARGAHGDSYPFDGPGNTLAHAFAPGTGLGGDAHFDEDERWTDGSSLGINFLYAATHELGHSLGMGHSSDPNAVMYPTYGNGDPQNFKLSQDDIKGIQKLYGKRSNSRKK
# Chain of human Matrix Metalloproteinase-2 (MMP2), MMP2 (gene 4313) (P08253 whole entry, looked up): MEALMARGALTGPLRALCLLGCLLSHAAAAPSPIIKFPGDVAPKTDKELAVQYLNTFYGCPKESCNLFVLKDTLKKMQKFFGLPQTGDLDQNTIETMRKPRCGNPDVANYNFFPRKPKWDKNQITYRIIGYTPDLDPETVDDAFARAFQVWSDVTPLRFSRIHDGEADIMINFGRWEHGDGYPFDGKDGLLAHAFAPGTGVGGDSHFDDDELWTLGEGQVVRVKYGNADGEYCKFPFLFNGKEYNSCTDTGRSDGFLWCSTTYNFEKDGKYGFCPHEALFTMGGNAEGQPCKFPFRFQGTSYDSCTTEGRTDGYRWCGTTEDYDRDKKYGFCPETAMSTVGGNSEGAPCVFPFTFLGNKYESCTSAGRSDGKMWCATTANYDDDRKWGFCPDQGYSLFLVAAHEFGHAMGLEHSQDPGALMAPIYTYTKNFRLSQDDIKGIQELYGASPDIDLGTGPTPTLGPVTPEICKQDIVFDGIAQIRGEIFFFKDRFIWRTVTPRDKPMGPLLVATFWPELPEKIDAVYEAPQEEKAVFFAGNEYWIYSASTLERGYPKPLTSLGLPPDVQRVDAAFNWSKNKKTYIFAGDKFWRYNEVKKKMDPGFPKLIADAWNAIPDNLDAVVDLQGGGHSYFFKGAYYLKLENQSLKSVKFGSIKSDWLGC
compound,measurement,setting,value
CCOC(=O)C(=O)OCC,AC50,[1],4.5 µM (active)
Cc1ccc(C(C)(C)O)cc1,AC50,[1],4.24 µM (active)
CC(O)COCC(C)O (centres undefined),outcome,[2],inactive
CC(C)(C)c1cc(CCC(=O)OCCSCCOC(=O)CCc2cc(C(C)(C)C)c(O)c(C(C)(C)C)c2)cc(C(C)(C)C)c1O,outcome,[2],inactive
OCCN1CCOCC1,AC50,[1],4.96 µM (active)
C=C(C)C(N)=O,outcome,[3],inactive
S=c1[nH][nH]c(=S)s1,outcome,[2],inactive
COc1ccccc1NC(=O)CC(C)=O,AC50,[2],7.87 µM (active)
Brc1cc(Br)cc(Br)c1,outcome,[2],inactive
CCCOC(=O)CC,AC50,[1],6.89 µM (active)
COC(=O)c1ccc(C(=O)OC)cc1,outcome,[1],inactive
CCOC(=O)CCCCCCCCC(=O)OCC,outcome,[2],inactive
Nc1ccc(N)c([N+](=O)[O-])c1,AC50,[1],4.96 µM (active) and 1.02 µM (active)
CC(C)(O)CCc1ccccc1,outcome,[1],inactive
CCCCCCCCCO,AC50,[1],10.6 µM (active)
OCCCO,AC50,[2],16.1 µM (active)
CCC(CC)CO,outcome,[2],inactive
C=CC(=O)OCC(CO)(COC(=O)C=C)COC(=O)C=C,AC50,[1],10.5 µM (active)
CCO[Si](CCC#N)(OCC)OCC,outcome,[2],inactive
CC/C(=C(\c1ccccc1)c1ccc(OCCN(C)C)cc1)c1ccccc1,AC50,[4],42.5 µM (active)
same,outcome,[5],inactive
same,outcome,[6],inactive
same,outcome,[7],inactive
same,outcome,[1],inactive
same,AC50,[8],27.9 µM (active)
same,outcome,[9],inactive
same,AC50,[2],22.9 µM (active)
CCCCCCOC(C)=O,outcome,[2],inactive
CC1(C)[C@H](C=C(Cl)Cl)[C@H]1C(=O)OCc1cccc(Oc2ccccc2)c1,AC50,[2],25 µM (active)
N#CCCNCCC#N,outcome,[2],inactive
C=CCOCC(O)CO (centres undefined),AC50,[1],1.68 µM (active)
CCCCOCCOCCO,outcome,[3],inactive
O=C(c1ccc(OCCN2CCCCC2)cc1)c1c(-c2ccc(O)cc2)sc2cc(O)ccc12,AC50,[4],17.4 µM (active)
same,outcome,[10],inactive
same,AC50,[7],22.1 µM (active)
same,outcome,[8],inactive
same,AC50,[9],16.7 µM (active)
same,AC50,[3],4.96 µM (active)
same,AC50,[2],25 µM (active)
